Compounds with a hit are over-represented: about 5% of the library has one in this group of screens.
ALR inh: human ALR oxidase inhibition via reduced H2O2 | P55789 | purified ALR, DTT oxidation, H2O2 HRP-luminol luminescence | inhibition, % (no concentration beside the values) | 3.8% of 290,000 active;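 active = mean replicate inhibition above about 79%, with every replicate also reaching it, limit read from the data; inconclusive = only one of the two criteria met; inactive = mean below limit and not every replicate reaching it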
Target sequence (P55789 whole entry, looked up): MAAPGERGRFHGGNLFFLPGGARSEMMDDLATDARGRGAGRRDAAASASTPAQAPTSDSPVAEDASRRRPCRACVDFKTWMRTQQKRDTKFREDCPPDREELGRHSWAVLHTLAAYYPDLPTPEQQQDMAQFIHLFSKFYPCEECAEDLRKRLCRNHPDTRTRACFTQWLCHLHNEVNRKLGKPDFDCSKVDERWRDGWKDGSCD
CHT block: inhibitors of human choline transporter CHT | CHT-expressing cells, membrane potential dye, choline response; hits give low values | B-score at 10 µM | 0.86% of 310,000 active | Q9GZV3 | AID 488975;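 active = B-score over 3 SD under the library average, and starting fluorescence ratio not unusually high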;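 also: choline stimulus applied at its EC90 after an EC20 pre-addition; B-score computed on integrated fluorescence ratio after choline addition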
AI-2 QS modul: modulators of Vibrio harveyi AI-2 quorum sensing system; activity change, % at 7.5 µM; 0.4% of 300,000 active; Vibrio harveyi JMH597 AI-2 luminescence/OD600 ratio, 9 h; hits give low values; strain lacks LuxN and CqsS sensors; 0 = neutral-control median; in the data active = activity change below about -75%, passing the limit was not always enough; inconclusive = no clear call, values can overlap the other calls;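 also: luminescence divided by OD600 gain over 9 h not by final OD600 alone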
PREPL inh: inhibitors of human prolyl oligopeptidase-like enzyme PREPL; Q4J6C6; recombinant PREPL, fluorescence polarization activity-based probe; inhibition, % at 5.96 µM; 0.68% of 320,000 active; AID 2751; in the data active = inhibition above about 43%
CHT PAM: allosterically activates the human high affinity choline transporter; 0.49% of 310,000 active; AID 488977; B-score at 10 µM; CHT-expressing cells, membrane potential dye, choline EC20; hits give high values; LV-AA mutant CHT in HEK293 cells; Q9GZV3;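 active = initial fluorescence not abnormally high and integrated response B-score, plate-corrected, over 3 SD above library mean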
A number is an active result; n = inactive; u = inconclusive; x = no result given.

SMILES	ALR inh	CHT block	AI-2 QS modul	PREPL inh	CHT PAM
O=C(CSc1nc2ccccc2o1)c1cc2ccccc2oc1=O	n	n	x	n	n
CN(C(=O)c1cnccn1)c1c(N)n(Cc2ccccc2)c(=O)[nH]c1=O	n	n	n	n	n
CCn1c(SCC(=O)N/N=C/c2cc(OC)c(O)c(OC)c2)nc2ccccc21	99	n	n	n	n
COc1cccc(-n2c(SC3CCOC3=O)nc3ccccc3c2=O)c1 (centres undefined)	95	n	n	n	n
O=C(Nc1ccc2[nH]c(=S)sc2c1)c1ccccc1	99.2	n	n	n	n
COc1cc(/C(C)=N/NC(=O)CN2CCN(S(=O)(=O)c3ccc(C)cc3)CC2)ccc1O	98.3	n	n	n	n
Cc1c(NC(=O)CN2c3ccccc3CC2C)c(=O)n(-c2ccccc2)n1C (centres undefined)	96.9	n	n	n	n
CCN=c1scc(C)n1/N=C/c1ccsc1	99	n	n	n	n
Oc1ccc(/C=N/N2CCOCC2)c(O)c1O	98.5	n	n	n	n
O=C(CSc1nc2[nH]c(=O)cc(O)c2s1)Nc1ccc(Cl)c(C(F)(F)F)c1	99.1	x	x	n	x
CC(=O)c1cccc(NC(=O)CSc2nc(=O)n(Cc3ccccn3)c3c2CCC3)c1	98.9	n	n	n	n
O=C(CCS(=O)(=O)c1ccccc1Cl)NCCC1=CCCCC1	n	n	n	n	n
Cc1ccc(-c2nnc(Nc3ccc4c(c3)nc(C)n4C)c3ccccc23)cc1	n	n	n	n	n
COc1cccc(Nc2c([N+](=O)[O-])cncc2[N+](=O)[O-])c1	n	n	n	n	n
CCN(CC(=O)Nc1ccccc1C(F)(F)F)C(=O)C1=COCCO1	n	n	n	n	n
CC(NC(=O)COC(=O)/C=C/c1ccc2c(c1)OCO2)c1ccccc1 (centres undefined)	n	x	x	n	x
CC(C)c1nc2ccc(Br)cn2c1NC1CCCC1	99	n	n	n	n
COc1cccc(NC(=O)c2sc3nc(N4CCOCC4)c4c(c3c2N)CCCC4)c1	n	n	n	n	n
CCOC(=O)c1c(NC(=O)C2CC(Cl)=CCC2C(=O)O)sc2c1CCCCC2 (centres undefined)	97.7	n	n	n	n
CCc1c(C)sc(NC(=O)c2cc(C)on2)c1C#N	85	n	n	n	n
CN1Cc2c(N3CCOCC3)nc3sc(C(=O)c4ccc(Br)cc4)c(N)c3c2CC1(C)C	n	n	n	68	n
Cc1nc(C)c(-c2csc(N)n2)s1	91	n	n	n	n
Oc1cccc(/C=N/N2CCCCC2)c1O	99.0	n	n	n	n
O=C(N/N=C(\CC(=O)c1cccs1)C(F)(F)F)c1ccncc1	98	n	n	n	n
COc1ccc(OC)c(-c2cc(C(=O)Nc3ccccc3C(N)=O)c3ccccc3n2)c1	n	n	n	n	n
SMILES	ALR inh	CHT block	AI-2 QS modul	PREPL inh	CHT PAM
COC(=O)c1c(C)[nH]c(C(=O)C(C)OC(=O)c2cnc(C)cn2)c1C (centres undefined)	n	x	x	n	x
COC(=O)c1ccc(CNC(=O)CNc2cc(C(F)(F)F)ccc2N2CCOCC2)cc1	99	n	n	n	n
COc1ccc(/C=C(\C#N)C(=O)NC(C)c2ccccc2)cc1O (centres undefined)	86.9	n	n	n	n
COc1ccc(/C=N/S(=O)(=O)c2cccs2)cc1	n	n	n	n	n
O=C(Cn1cc(C(F)(F)F)ccc1=O)N1CCc2ccccc2C1	n	x	x	n	x
CCOC(=O)C(=O)NNc1ccccc1OC	99	n	n	n	n
CCOc1ccc(OCCC(=O)OCC(=O)Nc2cc(C)nn2-c2ccccc2)cc1	n	n	n	n	n
O=C(Nc1ccc2[nH]c(=S)sc2c1)Nc1ccccc1F	x	n	u	n	n
Oc1ccc(/C=N/N2CCCCC2)c(O)c1	97.7	n	n	n	n
COc1ccc(NC(=O)Nc2ccc3c(c2)C(=O)N([C@@H](C)CO)C[C@@H](C)[C@@H](CN(C)CC2CCCCC2)O3)cc1	n	x	x	n	x
C/C(=N\N1CCN(C2c3ccccc3-c3ccccc32)CC1)c1cccnc1	n	n	n	n	n
CN(C)C1=NC[C@H](Cc2ccccc2)N1CC1CCCCC1	x	n	x	n	n
Nc1ccc(-c2nc3ccc(N)cc3s2)cc1	99	n	n	n	n
COc1cccc(/C=N/n2c(-c3n[nH]c4c3CCC4)n[nH]c2=S)c1OC	n	n	n	n	n
CCOC(=O)CSc1nc2ccc(N)cc2s1	99	n	n	n	n
COc1cc(/C=N/NC(=O)C(=O)NCc2cccnc2)cc(OC)c1OC	n	n	n	n	n
O=C(O)CC/C(=C\c1ccc(N2CCCC2)c([N+](=O)[O-])c1)c1nc2ccccc2s1	n	n	n	n	n
COc1ccc(OCC(=O)N/N=C/c2ccsc2)cc1	x	n	n	n	n
Cc1ccccc1NC(=O)C(NC1CCCCC1)C(C)C (centres undefined)	98.5	n	n	n	n
CCN(CCCNC(=O)CN1C(=O)COc2ccccc21)c1cccc(C)c1	99	n	n	n	n
Cc1ccc(NS(=O)(=O)c2c(C)[nH]c(C)c2C(=O)N2CCCCC2)cc1Cl	n	n	n	n	n
Cc1ccc2c(CN3CCC(C)CC3)cc(=O)oc2c1C	n	n	n	x	n
O=C(NCC1CCN(S(=O)(=O)c2ccccc2)CC1)Nc1ccc(F)cc1F	n	n	n	n	n
Cc1ccc(NC(=O)CSCc2cc(=O)n3nc(C4CC4)sc3n2)cc1	99	n	n	n	n
C=CCN1C(c2ccccc2)=CS/C1=C(/C#N)c1nnc(N2CCOCC2)n1-c1ccccc1	99	n	n	n	n
SMILES	ALR inh	CHT block	AI-2 QS modul	PREPL inh	CHT PAM
CCN(CCNC(=O)CCCn1nc(C)n2c(cc3sccc32)c1=O)c1ccccc1	98.4	n	n	n	n
N#C/C(=C(/O)CCl)c1nc2c(s1)CCc1ccccc1-2	n	-10	n	n	n
CCc1ccc(NC(=O)CSc2nc(O)cc(=O)n2C2CCCC2)cc1	99	n	n	n	n
C[C@H](NC(=O)c1cc2c(cn1)[nH]c1ccccc12)C(=O)O	98.3	n	n	x	n
COc1cc(NC(=O)c2cc(OC)c(OC)c(OC)c2)ccc1NC(=O)c1cccs1	n	n	n	n	n
Cc1nc(Sc2nnnn2C)c2c3c(sc2n1)CCC3	94.2	n	x	n	n
CC(C)(C)c1ccc(NC(=O)Nc2ccc(F)cc2)cc1	n	n	-85	n	n
Cc1ccccc1OCCn1cc(C=O)c2ccccc21	n	n	n	n	n
Cc1cc(C)c(S(=O)(=O)N2CCN(C(=O)CN3C(=O)NC4(CCCC4)C3=O)CC2)c(C)c1	n	n	n	n	n
CN(Cc1nc2ccccc2c(=O)[nH]1)C(=O)c1ccc(S(=O)(=O)N2CCCC2)cc1	n	x	x	n	x
COc1cc(-c2n[nH]c(=S)n2C(C)c2ccccc2)cc(OC)c1OC (centres undefined)	93	n	n	n	n
O=C(CCc1ccccc1)Nc1ccncc1	n	n	n	n	n
CC1=NN(c2cccc(C(=O)O)c2)C(=O)/C1=C\C=C\c1ccco1	83.1	n	n	n	n
COc1cccc(NC(=O)Cc2nnc(SCC(=O)NC3CCCC3)n2C)c1	x	n	n	n	n

Compound activity as filed in PubChem.
